Shiga inhibitor = A qHTS for Small Molecule Inhibitors of Shiga Toxin; AID 2315, 2010; hit rate 9.2% among 290,000; Vero cells, Shiga toxin protein synthesis inhibition reporter; inhibition, % at 38.7 µM; in the data active = inhibition mostly above about 28%, no sharp cut-off; inactive = mostly below about 43%; note: 0% is about no effect
SARS PLpro yeast = qHTS of Yeast-based Assay for SARS-CoV PLP; hit rate 0.19% among 330,000; Potency, µM (doses to about 32.9 µM), for inactives: at the highest dose activity, positive = growth rescue, hits mostly activators; S. cerevisiae expressing SARS-CoV PLpro, growth rescue; AID 485353, 2010; calls by dose curve; note: potency is the fitted concentration of half-maximal effect; 0% is about no effect; nearly all actives have a fitted effect of over 55% in size
Pf growth 96h = Primary qHTS for delayed death inhibitors of the malarial parasite plastid, 96 hour incubation; P. falciparum luciferase reporter growth, 96 h; Potency, µM (top dose mostly 28.7 µM), for the others: at the top dose activity change, negative = inhibition, hits mostly inhibitors; hit rate 6.9% among 320,000; AID 504834, 2011; note: potency is the fitted concentration of half-maximal effect; % is set by controls: 0 for no effect and ±100 for the full control effect
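Luminescence readout: decreased luciferase signal marks inhibited growth of reporter-expressing P. falciparum in infected red cells (2% hematocrit, 0.05% parasitemia final), exposed to compound two generations (96 h, 37 C, 5% CO2).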
Pf growth 48h = Primary qHTS for delayed death inhibitors of the malarial parasite plastid, 48 hour incubation. Potency, µM (highest dose often 28.7 µM), inactives show top-dose activity change, negative = inhibition, actives largely listed as inhibitors. hit rate 5.9% among 310,000. P. falciparum luciferase growth in erythrocytes, 48 h; note: potency is the fitted concentration of half-maximal effect; % is set by controls: 0 for no effect and ±100 for the full control effect
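Firefly luciferase activity from engineered P. falciparum reports growth; inhibitors lower the luminescent signal. Cultures contained 2% hematocrit erythrocytes at 0.1% final parasitemia.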
AMA1 RON2 block = qHTS for Inhibitors of AMA1-RON; Towards Development of Antimalarial Drug Lead: Primary Screen | AlphaScreen AMA1-biotinylated RON2 peptide binding | AID 720542, 2013 | Potency, µM (top dose mostly 58.2 µM), for inactives: at the top dose activity change, negative = inhibition, most hits filed as inhibitors | Plasmodium falciparum AMA1 (3D7) - RON2 peptide interaction | hit rate 0.2% among 360,000;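 note: potency is the fitted concentration of half-maximal effect; 0% = vehicle wells and -100% = peptide control; nearly all actives have a fitted effect of over 45% in size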
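AMA1 (3D7) with his tag at 25 nM final met compounds first, then biotinylated RON2 peptide at 25 nM; detection used donor plus acceptor beads, 10 µg/mL apiece, read by AlphaScreen after 30 min at room temperature.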
Cycloheximide cs = Cycloheximide Counterscreen for Small Molecule Inhibitors of Shiga Toxin; max response, %; AID 2314, 2010; hit rate 12% among 300,000; cell reporter, cycloheximide protein synthesis inhibition counterscreen; in the data active = max response mostly above about 13%, no sharp cut-off; inactive = mostly below about 14%; note: read at 38.3 µM for the half of the compounds with a filed dose; 0% is about no effect
An asterisk follows results filed as active; ? = inconclusive; . = no result given; + = active, no number; [ ] = remark or other dose. The list is not random: actives were taken first. Their share in the collection is about 19%. Unless noted, calls come from the whole dose curve; as a rule, active = well fitted curve in the direction sought with a large enough effect; inconclusive = small, poorly fitted or top-dose-only effect, or another doubt; inactive = no such curve, though single readings can be large; an effect the other way counts as inactive or inconclusive.

SMILES | Shiga inhibitor | SARS PLpro yeast | Pf growth 96h | Pf growth 48h | AMA1 RON2 block | Cycloheximide cs
O=C(NCc1cccnc1)c1cc(C2CCCN(C(=O)c3ccccn3)C2)on1 (stereo not drawn) | . | . | . | . | 10% | .
CC(C)(C)c1ccc(C(=O)NCC(=O)OCC(=O)Nc2nc(-c3ccc(F)cc3)cs2)cc1 | 25 | 1% | 62%[5.75 µM] | 24% | -21% | 15
Cc1nc(SCC(=O)Nc2nccs2)c(C#N)c(C)c1C | . | 0% | 43% | 114% | 45% | .
O=C(CC(c1ccc(F)cc1)c1ccco1)Nc1nccs1 (stereo not drawn) | -4 | -2% | -23% | ? | -7% | 8
CC(C)c1nnc(NC(=O)Cc2ccccc2[N+](=O)[O-])s1 | + | -2% | 0% | 47% | 0% | 12*
Cc1ccc(-n2c3c(c(=O)[nH]c2=O)C(NS(=O)(=O)c2ccc(C)cc2)(C(F)(F)F)C(=O)N3)cc1 (stereo not drawn) | -11 | -3% | 245% | ? | -17% | -3
Cc1cccc(C)c1OCc1cc(C(=O)NCC2CC2)no1 | 88 | -7% | 15µM* | ? | 3% | 10*
Cc1ccc(S(=O)(=O)N2CCN(C(=O)c3cc4c(C)nn(-c5ccccc5C)c4s3)CC2)cc1 | -12 | 4% | 3.3µM* | 4.7µM* | -8% | -4
O=C(COc1ncnc2ccccc12)c1ccc2c(c1)OCCO2 | 132* | -4% | 414% | 183% | -3% | 55*
CCC/C=C(\CCC)C(NS(=O)(=O)c1cccc2cccnc12)c1ccc(C(=O)OC)cc1 (stereo not drawn) | -8 | -24% | 13µM* | ? | -1% | -2
CC(C)C1C(C#N)=C(N)Oc2n[nH]c(-c3ccccc3)c21 (stereo not drawn) | 45 | 6% | -15% | -21% | -4% | -3
CC1(C)CC(NC(=O)COc2ccccc2Cl)CC(C)(C)N1 | 95* | 1% | 1% | 75% | -11% | 28*
O=C(CN1CCCC1)N1CCCc2ccccc21 | 2 | 1% | 19µM* | -9% | -10% | 1
CCC(O)CNC(=O)CCc1nnc(C2(c3ccc(Cl)cc3)CCC2)o1 (stereo not drawn) | 12 | 1% | 1% | -5% | -1% | 9
CC(C)CSc1nc2ccccc2[nH]1 | 94* | -2% | -21% | 115% | 3% | 45*
COc1ccc(N2CCN(c3ncnc4scc(-c5ccc(C)cc5)c34)CC2)cc1 | -3 | -33% | ? | ? | 11% | -2
NNc1nc2ccc(F)cc2s1 | 136* | -46% | -1% | 51% | 17% | 78*
CCc1nc(Nc2cccc(OC)c2)c2oc3ccccc3c2n1 | 27 | -1% | ? | ? | 3% | 22*
CCCNc1nc2ccccc2n2c(C)nnc12 | -9 | 0% | 9.3µM* | 8% | -6% | -1
CCOc1ccccc1C(=O)Nc1cccc(-c2ccc(N3CCOCC3)nn2)c1 | . | -19% | 9.3µM* | ? | -16% | .
O=C1CSC(c2ccc(F)cc2)N1c1nc2ccccc2s1 (stereo not drawn) | 6 | -32% | 10µM* | -5% | -24% | -1
CC[C@H](C)[C@H](NC(=O)[C@H](Cc1ccc(O)cc1)NC(=O)[C@@H](NC(=O)[C@H](CCCN=C(N)N)NC(=O)[C@@H](N)CC(=O)O)C(C)C)C(=O)N[C@@H](Cc1cnc[nH]1)C(=O)N1CCC[C@H]1C(=O)O | -3 | . | . | . | . | -2
O=C1C=CC(=O)N1c1ccc2ccccc2c1 | . | . | . | . | 7% | .
O=C(N/N=C/c1cccnc1)c1ccccc1OCc1ccc(Br)cc1 | 32 | -1% | 3% | 9.3µM* | -7% | 16
CCN(CC)CCNC(=S)Nc1ccc2nc(N3CCN(C)CC3)cc(C)c2c1 | 37 | 1% | -4% | 10µM* | 4% | 10
CC(O)/C=C/c1ccc2ccccc2n1 (stereo not drawn) | 33* | -8% | . | -19% | 3% | 23*
C=CCn1c(SCc2c(C)noc2C)nc2sc3c(c2c1=O)CCCC3 | -11 | -8% | 2.1µM* | 13µM* | 4% | -4
CC(=O)Nc1ccccc1OCc1nnc(-c2ccccc2Cl)o1 | 14 | 0% | 64% | 41% | -23% | 7

Screening results (PubChem BioAssay)
